Measurements taken from PubChem BioAssay (EPA / NIEHS).
Calls of active or inactive are those of the source. Rule for the calls: active = hit-call score of the fitted dose curve at least 0.9, where 1 is the maximum; inactive = score below 0.9.

molecular target: X-box-binding protein 1 (Homo sapiens) (UniProt P17861); assay: ATG_Xbp1_CIS: Attagene CIS-FACTORIAL HepG2 Assay for human X-box Binding Protein 1 (XBP1) (AID 2282972); conditions: HepG2 XBP1 cis-element reporter, Attagene multiplex; actives raise or lower the signal
Sequence (P17861 whole entry, looked up): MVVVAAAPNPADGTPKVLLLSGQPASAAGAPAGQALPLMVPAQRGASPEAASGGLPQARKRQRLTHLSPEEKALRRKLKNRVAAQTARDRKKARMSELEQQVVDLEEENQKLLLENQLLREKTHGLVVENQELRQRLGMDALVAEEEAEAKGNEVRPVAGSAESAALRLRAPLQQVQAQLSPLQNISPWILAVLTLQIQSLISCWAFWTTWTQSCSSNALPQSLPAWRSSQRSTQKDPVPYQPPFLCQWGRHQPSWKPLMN
Protocol: ATG_CIS is a cell-based, multiplexed-readout assay that uses HepG2, a human liver cell line, with measurements taken at 24 hours after chemical dosing in a 24-well plate.ATG_Xbp1_CIS is one of 52 assay component(s) measured or calculated from the ATG_CIS assay. It is designed to make measurements of mRNA induction, a form of inducible reporter, as detected with fluorescence intensity signals by Reverse transcription polymerase chain reaction (RT-PCR) and Capillary electrophoresis technology.Data from the assay component ATG_Xbp1_CIS was analyzed into 1 assay endpoint. This assay endpoint, ATG_Xbp1_CIS, was analyzed with bidirectional fitting relative to DMSO as the negative control and baseline of activity. Using a type of inducible reporter, measures of mRNA for gain or loss-of-signal activity can be used to understand the reporter gene at the transcription factor-level as they relate to the gene XBP1. Furthermore, this assay endpoint can be referred to as a primary readout, because this assay has produced multiple assay endpoints where this one serves a reporter gene function. To generalize the intended target to other relatable targets, this assay endpoint is annotated to the dna binding intended target family, where the subfamily is basic leucine zipper.
Human liver HepG2 cells are transiently transfected with multiple reporter transcription units (MRTUs) in 6-well plates using FuGene 6 reagent (Roche; 3 ml FuGene/1 mg DNA). The MRTU constructs are regulated by a cis-regulating element (promoter). […] A major difference between the CIS and TRANS system is that in CIS activities of endogenous TFs are measured, whereas the TRANS assay evaluates changes in activities of exogenous, chimeric NR-Gal4 proteins. […] At the end of 24 hour incubation, total RNA was isolated using TriZol reagent (Invitrogen). The isolated RNA is then reverse-transcribed using oligo(dT) primer and Mo-MLV reverse transcriptase (Invitrogen) with DNAse I (Ambion) treatment for 30 min. The one-tenth of the produced cDNA was amplified by PCR using Taq DNA polymerase (Invitrogen) and two reporter sequence-specific primers. The PCR products were fluorescently labeled by primer extension with 6-arboxyfluorescein (6-FAM) 5'-labeled reporter sequence-specific primer (2 min at 95 C, 20 s at 68 C and 10 min at 72 C) and these products were digested with 5U of HpaI (New England Biolabs) for 2h at 37 C. The fragments were purified using Qiaquick PCR columns (Qiagen), analyzed on an ABI 3130xL genetic analyzer (Applied Biosystems) with peak positions identified by using a set of X-rhodamine (ROX)-labeled MapMarker1000 molecular weight standards (BioVentures). The raw capillary electrophoresis data was processed using Attagraph software (Attagene).

SMILES | outcome
CC(C)OC=O | inactive
O=C(O)C(F)(F)C(F)(F)C(F)(F)C(F)(F)C(F)(F)C(F)(F)C(F)F | inactive
CCC(Cc1c(I)cc(I)c(N)c1I)C(=O)O (stereo not given) | inactive
FC(F)(F)C(F)(F)C(F)(F)C(F)(F)C(F)(F)C(F)(F)C(F)(F)CCI | inactive
CC(C)(C)C(=O)C1C(=O)c2ccccc2C1=O | inactive
O=C(O)CCC(F)(F)C(F)(F)C(F)(F)C(F)(F)C(F)(F)C(F)(F)C(F)(F)F | inactive
Brc1ccccn1 | inactive
OCCCc1cccnc1 | inactive
COc1ccccc1C=O | inactive
NCC(F)(F)C(F)(F)C(F)(F)C(F)(F)C(F)(F)C(F)(F)C(F)(F)C(F)(F)F | inactive
O=C1c2c(O)ccc(Nc3ccc(CCO)cc3)c2C(=O)c2c([N+](=O)[O-])ccc(O)c21 | inactive
CC(C)(C)c1cc(CCC(=O)NCCCCCCNC(=O)CCc2cc(C(C)(C)C)c(O)c(C(C)(C)C)c2)cc(C(C)(C)C)c1O | inactive
OCC(O)CC(F)(F)C(F)(F)C(F)(F)C(F)(F)C(F)(F)C(F)(F)C(F)(F)C(F)(F)F (stereo not given) | inactive
NC(=O)C(F)(F)C(F)(F)C(F)(F)C(F)F | inactive
OCC(O)CC(F)(F)C(F)(F)C(F)(F)C(F)(F)F (stereo not given) | inactive
CCCCCCCCCc1ccc(OCCO)cc1 | inactive
OCCCCC(F)(F)C(F)(F)C(F)(F)C(F)(F)F | inactive
CC1CCCCC1 | inactive
NC(=O)C(F)(F)C(F)(F)C(F)(F)F | inactive
CC1=CCC(=O)O1 | inactive

SMILES | outcome
CCCCCCCC/C=C\CCCCCCCC(=O)N(C)CC(=O)O | inactive
CCN(CC)c1ccc(N=Nc2ccccc2)cc1 | inactive
O=C(c1ccccc1)c1ccc(O)cc1O | inactive
CCOC(=O)C1CC(=O)C(=C(O)C2CC2)C(=O)C1 (stereo not given) | inactive
OCC(F)(F)C(F)(F)C(F)(F)CO | inactive
CCCCCCCCn1sc(Cl)c(Cl)c1=O | inactive
C=CC(=O)OCC(F)(F)C(F)(F)C(F)(F)C(F)(F)C(F)(F)C(F)(F)C(F)(F)C(F)F | inactive
NCC(F)(F)C(F)(F)C(F)(F)C(F)(F)C(F)(F)C(F)(F)F | inactive
N#Cc1ccccc1O | inactive
CC(C)C(=O)OCc1ccccc1 | inactive
CC(C)CC=C(C=O)c1ccccc1 | inactive
O=C(F)C1(F)C(F)(F)C(F)(F)C(F)(F)C(F)(F)C1(F)F | inactive
CCC(=O)OC(C)c1ccccc1 (stereo not given) | inactive
CCc1cccc(C)c1N(C(=O)C(=O)O)C(C)COC (stereo not given) | inactive
F[Si-2](F)(F)(F)(F)F | inactive
CCCCCCCC/C=C\CCCCCCCC(=O)OCC(O)CO (stereo not given) | inactive
OCC(F)(F)C(F)(F)C(F)(F)C(F)(F)C(F)(F)C(F)(F)CO | inactive
CCCCCCCCCCCCCCCCC | inactive
C[C@]12CC[C@H]3C(=CCc4cc(O)ccc43)[C@@H]1CCC2=O | inactive
Cc1ccc([N+](=O)[O-])c(C)c1 | inactive
